From PubChem
SSB-PriA inh – inhibitors of Klebsiella pneumoniae PriA binding to SSB C-terminal tail, primary screen, biochemical, AlphaScreen | PriA–SSB C-terminal tail interaction (Klebsiella pneumoniae) | AID 1272365, 2023 | actives 0.6% (n = 430,000) | AlphaScreen SSBct-PriA binding, biotinylated peptide | inhibition, % at 33 µM; in the data active means inhibition mostly above about 37%, no sharp cut-off; inactive means mostly below about 20%;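 further: plate controls were negative control peptide for no effect and reference peptide for full effect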
ugtP null kill – growth inhibition of ugtP-null S. aureus, primary screen, RN4220 ugtP deletion, OD600. growth inhibition, % (test concentration not listed). actives 0.54% (n = 330,000). 16 h; in the data active means growth inhibition above about 68%;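 further: plate controls were untreated wells for no effect and antibiotic for full effect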
Sa RN4220 lethal – growth inhibition of S. aureus RN4220, primary screen, OD600 | 16 h | inhibition, % (no concentration beside the values) | actives 0.33% (n = 330,000) | AID 1259311, 2017; in the data active means inhibition above about 85%;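 further: plate controls were untreated cells for no effect and reference antibiotic for full effect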
Starred values were filed as active, the others as inactive; ! = not confirmed by another sample. Rows were chosen to be rich in hits. Some 1% of all compounds tested hit in one or more screens of this group.

Screening Nc1nn2c(-c3ccccn3)nnc2s1 returned SSB-PriA inh 59.6*.
For Cc1noc(Cc2ccccc2NC(=O)CSc2ccc(F)cc2)n1 the results were SSB-PriA inh -19.0.
Screening CCOC(=O)COc1ccc2ccccc2c1/C=C/[N+](=O)[O-] returned SSB-PriA inh 0.5, ugtP null kill 86.8* and Sa RN4220 lethal 80.5.
CC(=O)Oc1c(C)c2c3c(c1OC(C)=O)[C@@H](C)CC[C@@H]3[C@@H](C)C[C@H]2C=C(C)C was read as SSB-PriA inh -2.4, ugtP null kill 86.4* and Sa RN4220 lethal -10.0.
For Brc1ccc(-c2nn3c(-c4ccccn4)nnc3s2)o1 the results were SSB-PriA inh 92.9*, ugtP null kill -5.1 and Sa RN4220 lethal 43.9.
For Cc1nc(SCc2ccccc2F)[nH]c(=O)c1CC(=O)N1CCN(c2ccccc2F)CC1 the results were SSB-PriA inh 1.0.
`O=c1cc[nH]c2c1ccc1c(=O)cc[nH]c12` gave SSB-PriA inh 2.6, ugtP null kill 2.3 and Sa RN4220 lethal 0.7.
Screening O=C(Cn1ccc2ccccc21)N1CC(c2nc(-c3cccc(C(F)(F)F)c3)no2)C1 returned SSB-PriA inh 0.0.
Screening Cc1noc(C)c1S(=O)(=O)N1CCc2cnc(N3CCOCC3)nc2C1 returned SSB-PriA inh -7.0.
NC(=O)c1cc(S(=O)(=O)NCCCc2ccccc2)cs1 was read as SSB-PriA inh 48.8*, ugtP null kill -1.6 and Sa RN4220 lethal -2.4.
Screening CCNc1nn(CC(=O)Nc2ccc3c(c2)CCC3)c(N)c1-c1nc(-c2ccccc2C)no1 returned SSB-PriA inh -10.0.
`COc1ccc2nc(-c3ccc(OC)c(NC(=O)c4cc5ccccc5oc4=O)c3)cn2n1` gave SSB-PriA inh -9.0.
For O=C(Nc1nc(-c2ccccn2)cs1)c1cc(S(=O)(=O)N2CCOCC2)ccc1Cl the results were SSB-PriA inh 116.0*.
O=C(N=Nc1c(O)[nH]c2ccccc12)Nc1ccccc1 was read as SSB-PriA inh -5.0.
`COc1cc2sc3ccc(C#Cc4ccccn4)cc3c(=O)c2cc1OC` gave SSB-PriA inh 6.5, ugtP null kill -1.7 and Sa RN4220 lethal 2.5.
Screening CCCCCCCCn1c(NS(=O)(=O)c2ccc(C)cc2)c(S(=O)(=O)c2ccccc2)c2nc3ccccc3nc21 returned SSB-PriA inh 49.8.
Screening Cc1c(C(=O)O)oc2c1ccc1ccccc12 returned SSB-PriA inh -12.8, ugtP null kill -4.9 and Sa RN4220 lethal -0.4.
Screening O=C(c1ccc(=O)n(Cc2ccc(F)cc2)n1)N1CCN(c2ccccc2)CC1 returned SSB-PriA inh 4.0.
Screening O=C(Cc1ccc2ccccc2c1)Nc1nc(-c2ccc3c(c2)OCO3)cs1 returned SSB-PriA inh -6.0.
Cc1csc(CN2CCN(C(=O)COc3ccc(Cl)cc3Cl)CC2)n1 was read as SSB-PriA inh -12.0.
`Nc1ncc(S(=O)(=O)c2ccc([N+](=O)[O-])cc2)s1` gave SSB-PriA inh -4.3, ugtP null kill 96.3* and Sa RN4220 lethal 97.6*.
For Cc1cc(C)c2nc(N(CCN(C)C)C(=O)c3ccc4ccccc4c3)sc2c1 the results were SSB-PriA inh 38.0*!, ugtP null kill -12.5 and Sa RN4220 lethal -14.3.
Screening O=C(CCS(=O)(=O)c1ccccc1)NCCCn1ccc2cccnc21 returned SSB-PriA inh -10.0.
For CCCc1nnsc1C(=O)Nc1ccc(-n2ccnc2)nc1 the results were SSB-PriA inh 4.0.
Cn1cccc1Cc1nnc(SCC(=O)Nc2ccc3c(c2)OCO3)n1-c1ccc(Cl)cc1 was read as SSB-PriA inh 87.2*.
For O=C(CSc1ccc(-c2ccccn2)nn1)Nc1cccc(Cl)c1 the results were SSB-PriA inh 43.3.
`COc1ccc(-c2nc(/C=C3\C(C)=Nc4ccccc43)c(O)o2)cc1` gave SSB-PriA inh 0.9, ugtP null kill 92.5* and Sa RN4220 lethal 91.3*.
`O=C(Nc1cccnc1)c1c[nH]c2c(C(F)(F)F)cccc2c1=O` gave SSB-PriA inh -5.0.
Screening Cc1ccc(C(=NS(=O)(=O)c2ccc(Br)cc2)Nc2ccccc2C)cc1 returned SSB-PriA inh -4.6.
For COC(=O)N1CCC(CNC(=O)c2cc(-c3ccco3)on2)CC1 the results were SSB-PriA inh -12.0.
`O=C(COc1ccc(Cl)cc1Cl)Nc1ccc2c(c1)CN(S(=O)(=O)c1ccccc1)CC2` gave SSB-PriA inh -9.0.
O=C(Nc1nc2c(s1)CCCC2)c1cc(-n2ccnc2)ccn1 was read as SSB-PriA inh 3.0.
Screening Oc1c(N=Nc2ccc(F)cc2)ccc2ccccc12 returned SSB-PriA inh 38.6*.
